This note sets out measurements from the supplement of paper PMC9446081.

± gives the standard deviation of the averaged measurements.

GlmU, sequence (A7ZTU1 whole entry, looked up): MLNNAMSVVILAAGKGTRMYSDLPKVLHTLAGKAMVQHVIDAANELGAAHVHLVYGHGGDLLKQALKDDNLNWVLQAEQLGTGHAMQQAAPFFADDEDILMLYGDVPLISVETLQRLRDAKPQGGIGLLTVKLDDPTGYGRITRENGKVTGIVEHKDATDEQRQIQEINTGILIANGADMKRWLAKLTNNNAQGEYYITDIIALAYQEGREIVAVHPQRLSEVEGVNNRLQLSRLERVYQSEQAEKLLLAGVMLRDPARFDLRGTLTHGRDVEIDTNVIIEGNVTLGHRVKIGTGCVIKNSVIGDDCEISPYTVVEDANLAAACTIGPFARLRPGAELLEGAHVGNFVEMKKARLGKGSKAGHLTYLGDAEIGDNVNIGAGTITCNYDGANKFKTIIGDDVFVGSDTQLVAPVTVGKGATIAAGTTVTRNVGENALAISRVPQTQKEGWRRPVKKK

The target of the assay is GlmU (UniProt A7ZTU1). In words: relative enzymatic activity vs untreated control (fraction); higher = less inhibition. As to conditions: 100 µM; incubation time: 2 h at 37 C. Here is the method:
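In vitro enzymatic inhibition assays (ProFoldin kits) for 12 purified essential E. coli enzymes or complexes, each treated with 218 active antibacterial compounds at 100 µM for 2 h at 37°C. Read-outs were fluorescence or absorbance (phosphate detection, dye binding), converted to activity via standard curves and expressed relative to untreated DMSO controls.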
`Cc1c(N)nc([C@H](CC(N)=O)NC[C@@H](N)C(N)=O)nc1C(=O)N[C@H](C(=O)N[C@@H](C)[C@H](O)[C@@H](C)C(=O)N[C@@H](C(=O)NCCc1nc(-c2nc(C(=O)NCCC[S+](C)C)cs2)cs1)[C@@H](C)O)[C@@H](O[C@H]1O[C@H](CO)[C@H](O)[C@@H](O)[C@H]1O[C@H]1O[C@H](CO)[C@@H](O)[C@H](OC(N)=O)[C@@H]1O)c1cnc[nH]1` displayed a relative enzymatic activity of 1.06 ± 0.057.
The molecule `CN(C)[C@@H]1C(=O)[C@@H](C(N)=O)C(=O)[C@@]2(O)C(=O)[C@H]3C(=O)c4c(O)ccc(Cl)c4[C@@](C)(O)[C@H]3C[C@@H]12` displayed a relative enzymatic activity of 1.01 ± 0.018.
Molecule `O=S(=O)(O)O.Oc1cccc2cccnc12` returned a relative enzymatic activity of 0.987 ± 0.048.
The molecule `CC(=O)Oc1ccc(Cl)c2cccnc12` returned a relative enzymatic activity of 0.987 ± 0.052.
Next, `CN(C)[C@@H]1C(=O)C(C(N)=O)=C(O)[C@@]2(O)C(O)=C3C(=O)c4c(O)cccc4[C@](C)(O)[C@H]3C[C@@H]12`: 1.05 ± 0.084.
`Cc1c(N)nc([C@H](CC(N)=O)NC[C@@H](N)C(N)=O)nc1C(=O)N[C@H](C(=O)N[C@@H](C)[C@H](O)[C@@H](C)C(=O)N[C@@H](C(=O)NCCc1nc(-c2nc(C(=O)NCCC[S+](C)C)cs2)cs1)[C@@H](C)O)[C@@H](O[C@H]1O[C@H](CO)[C@H](O)[C@@H](O)[C@H]1O[C@H]1O[C@H](CO)[C@@H](O)[C@H](OC(N)=O)[C@@H]1O)c1c[nH]cn1` came in with a relative enzymatic activity of 0.998 ± 0.07.
Take `Oc1cc(Cl)ccc1Oc1ccc(Cl)cc1Cl`: the relative enzymatic activity turned out to be 1.113 ± 0.0014.
`O=[N+]([O-])C(Br)(CO)CO` displayed a relative enzymatic activity of 0.198 ± 0.059.
`CCCCCCCCCCCCCCCC[n+]1ccccc1` yielded a relative enzymatic activity of 0.19333 ± 8.8e-05.
Turning to `Cn1ncnc2c(=O)n(C)c(=O)nc1-2`, the relative enzymatic activity was 0.966 ± 0.021.
The molecule `COP(=S)(OC)Oc1cc(Cl)c(Cl)cc1Cl` showed a relative enzymatic activity of 1.09 ± 0.043.
`CC(=O)[O][Hg][c]1ccccc1` gave a relative enzymatic activity of 0.987 ± 0.21.
The molecule `O=[N+]([O-])c1ccc(N(CCO)CCO)c2c1no[n+]2[O-]` yielded a relative enzymatic activity of 0.935 ± 0.067.
Next, `CCCCCCCCCCCCCCCC[N+](C)(C)C.[Br-]`: 0.235 ± 0.047; `O=C1C=C2C(=CCOC2O)O1` (centres undefined): 0.811 ± 0.21; `CN[C@H]1C[C@@H](N)[C@H](O)[C@@H](O[C@@H]2O[C@H](CO)[C@H](O)[C@@H]3O[C@@]4(O[C@H]23)O[C@H]([C@@H](N)CO)[C@H](O)[C@H](O)[C@H]4O)[C@@H]1O`: 1.029 ± 0.0074.
The molecule `CN1C(=O)[C@]23CC4=CC=C[C@H](O)[C@H]4N2C(=O)[C@@]1(CO)SS3` registered a relative enzymatic activity of 0.992 ± 0.012.
In turn, `Cc1nc2c(=O)n(C)c(=O)nc-2n(C)n1` showed a relative enzymatic activity of 0.927 ± 0.071.
Regarding `[O-][n+]1ccccc1[S][Zn][S]c1cccc[n+]1[O-]`, the relative enzymatic activity worked out at 1.03 ± 0.0055.
`CCCCCCCCCCCCCCCC[n+]1ccccc1.[Cl-]` had a relative enzymatic activity of 0.16 ± 0.039.
With `CNC1C(O)C(OC2C(N)CC(N)C(OC3OC(C(C)O)C(O)C(O)C3N)C2O)OCC1(C)O` (centres undefined), the relative enzymatic activity is 0.973 ± 0.059.
Consider `CCn1cc(C(=O)[O-])c(=O)c2cc3c(cc21)OCO3.[K+]`, for which the relative enzymatic activity turned out to be 0.959 ± 0.029.
With `CN(C)[C@@H]1C(=O)[C@H](C(N)=O)C(=O)[C@@]2(O)C(=O)[C@@H]3C(=O)c4c(O)cccc4[C@@](C)(O)[C@H]3C[C@@H]12` the figure was 1.03 ± 0.011.
Take `C[CH2][Hg][S]c1ccccc1C(=O)[O-].[Na+]`: the relative enzymatic activity was found to be 1.07 ± 0.093.
